ClpP mod: qHTS Assay for Activators of ClpP. ATP-dependent Clp protease proteolytic subunit (Bacillus subtilis (strain 168)), P80244. purified B. subtilis ClpP, FRET peptide cleavage, 20 min. Potency, µM (top dose mostly 57.5 µM). hit rate 1.9% among 340,000. AID 651965, 2013; active = well fitted falling curve with a large enough effect; inconclusive = small, poorly fitted or top-dose-only effect; inactive = no such curve, though single readings can be large or run the other way; also: the source files actives as falling curves though it sought activators and does not explain the sign; nearly all actives have a fitted effect of over 65% in size
Target sequence (P80244 whole entry, looked up): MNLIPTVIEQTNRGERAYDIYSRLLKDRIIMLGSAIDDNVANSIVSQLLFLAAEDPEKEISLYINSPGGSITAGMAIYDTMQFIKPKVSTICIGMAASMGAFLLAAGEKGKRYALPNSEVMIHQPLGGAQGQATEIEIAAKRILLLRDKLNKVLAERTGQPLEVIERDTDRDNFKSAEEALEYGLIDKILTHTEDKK
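FRET quenching reversal measured ClpP activation: 10 microg/mL B. subtilis ClpP at pH 8 with the FRET-FV decapeptide, read at 430 nm after 320 nm excitation. The 20-min minus 0-min signal was scaled between DMSO/no-enzyme wells and ADEP (5.8 microM final).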
Mm-Cpn inhibitor: blocks the Methanococcus maripaludis chaperonin Mm-Cpn | purified Mm-Cpn ATPase, ADP Transcreener TR-FRET | Potency, µM (highest dose often 76.9 µM), hits mostly inhibitors | hit rate 0.031% among 330,000; also: nearly all actives have a fitted effect of over 80% in size
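25 nM Mm-CPN + cpd, 10 min 37°C; + 10 uM ATP, 30 min 37°C; buffer 30 mM Tris pH 7.4, 100 mM KCl, 5 mM MgCl2, 1 mM DTT; Transcreener ADP HTRF detection 30 min RT.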
Abeta rescue: A-beta toxicity reversal in yeast. yeast expressing A-beta42, growth rescue, OD600, 48 h; response scale: 0% DMSO, 100% iron-clioquinol control. Potency, µM (titrated, usually from 46.1 µM), actives largely listed as activators. hit rate 0.063% among 410,000; also: nearly all actives have a fitted effect of over 55% in size
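Growth rescue measured by 600 nm absorbance after 48 h yeast culture at 30 C with compound. Values normalized between DMSO and an equimolar ferric chloride plus clioquinol control.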
FUS suppressor: FUS proteinopathy suppression in yeast. Potency, µM (top dose mostly 76.6 µM), hits mostly activators. S. cerevisiae FUS-expressing, growth rescue, OD600, 24 h. AID 1347120. hit rate 0.24% among 390,000; also: nearly all actives have a fitted effect of over 55% in size
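Read-out: OD at 600 nm after 24hr at 30C, reporting rescue of FUS-induced yeast toxicity. Cells at OD 0.005 in galactose (2%) minimal medium; compounds tested in a dilution series; CP55940 titration from 92uM final as control.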
TDP-43 yeast inh: TDP-43 toxicity inhibition in yeast. TDP-43 expressing yeast growth rescue, BacTiter-Glo, 24 h. hit rate 1.8% among 410,000. Potency, µM (highest dose often 46.1 µM), usual class: activators; also: nearly all actives have a fitted effect of over 50% in size
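Growth rescue of TDP-43-toxic yeast measured as ATP luminescence (BacTiter-Glo). Cells grown to mid-log in raffinose, induced in galactose at OD600=0.02, exposed to compound 24 hr at 30 deg C.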
aSyn yeast inh: inhibitors of alpha-synuclein toxicity in yeast; Yeast expressing alpha-synuclein, growth rescue, BacTiter-Glo, 24 h; Potency, µM (titrated, usually from 46.1 µM), hits mostly activators; hit rate 0.14% among 370,000; also: nearly all actives have a fitted effect of over 65% in size
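Screening used galactose-induced yeast with toxic alpha-synuclein levels, exposed to compound for 24 hr at 30 deg C. Cell growth, read with BacTiter-Glo luminescence, gave the measured signal.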
Large screens that a line does not name were inactive. A selection: hits, their analogues and other compounds. The true share with any hit is near 3.6%. Unless noted, calls follow the shape of the dose curve; as a rule, active = well fitted curve in the direction sought with a large enough effect; inconclusive = small, poorly fitted or top-dose-only effect, or another doubt; inactive = no such curve, though single readings can be large; an effect the other way counts as inactive or inconclusive.

COc1cc(OC)cc(C(=O)Nc2cccc(-c3cn4ccsc4n3)c2)c1	FUS suppressor inconclusive, TDP-43 yeast inh 22µM (no result: Mm-Cpn inhibitor, aSyn yeast inh)
O=C(Nc1ccc(-c2nc3cccnc3s2)cc1)c1ccco1	none
C#CCOCCOCCOCCNc1nc(N2CCN(C(=O)CCCCCCCCCCNC(=O)Cn3cc(C[C@@H](C)O)nn3)CC2)nc(N2CCN(C(=O)CCCCCCCCCCNC(=O)[C@H](CCCN=C(N)N)n3cc(C[C@@H](C)CC)nn3)CC2)n1	FUS suppressor 11µM
CCOc1ccc2nc(NCCNC(=O)Nc3ccccc3)c(C#N)cc2c1	none
CC(C)(C)n1nc(-c2ccc(F)cc2)c2c(N)ncnc21	aSyn yeast inh inconclusive
COc1cccc(C(C)(O)c2nc(-c3ccc(C)c(C)c3)cs2)c1 (stereo not drawn)	TDP-43 yeast inh 14µM (no result: Mm-Cpn inhibitor)
O=C(Nc1cccc(-c2cc3ccccc3oc2=O)c1)c1ccc(Br)o1	ClpP mod 35µM
CCCCn1c(=O)[nH]c(=O)c2c1nc(-c1ccc(-c3ccccc3Br)o1)n2CCOC	ClpP mod 32µM
Cc1ccc(NC(=O)Cc2ccc(Cl)cc2)nc1	none (no result: Mm-Cpn inhibitor)
S=C(NCCc1ccccc1)N1CCC2CC1c1cc(-c3ccc4c(c3)OCO4)ccc12 (stereo not drawn)	TDP-43 yeast inh inconclusive (no result: Mm-Cpn inhibitor)
c1ccc(Cn2c(SCc3nc4ccccc4s3)nnc2-c2ccco2)cc1	FUS suppressor inconclusive, TDP-43 yeast inh 14µM
Cc1ccc(NC(=O)Cn2c(-c3nonc3N)nc3ccccc32)cc1Cl	none (no result: Mm-Cpn inhibitor, aSyn yeast inh)
COc1cc(-c2c(NC(=O)c3ccco3)oc3c(C)cccc3c2=O)cc(OC)c1OC	none (no result: ClpP mod)
Cc1nn(C)c(Nc2ccc(Br)cc2)c1Br	Abeta rescue inconclusive, TDP-43 yeast inh 18µM, aSyn yeast inh inconclusive (no result: ClpP mod)
CCOC(=O)c1[nH]c2cc3c(cc2c1NC(=O)CN1CCN(CCO)CC1)OCO3	ClpP mod 25µM
CCN(CC)S(=O)(=O)c1ccc(C(=O)OCn2nnc3ccccc3c2=O)cc1	aSyn yeast inh 3.2µM
COc1ccc(CN2C(=O)c3ccccc3C2=O)cc1C(=O)Nc1ccccc1N1CCOCC1	TDP-43 yeast inh 17.8µM, aSyn yeast inh inconclusive (no result: ClpP mod)
C=C1C=C(C)n2ncc(C(=O)Nc3ccccc3C(=O)OC)c2N1	aSyn yeast inh inconclusive (no result: Mm-Cpn inhibitor, Abeta rescue, FUS suppressor, TDP-43 yeast inh)
CCC1CN(C(=O)Nc2cc(C)ccc2OC)c2cc(Cl)ccc2O1 (stereo not drawn)	none (no result: Mm-Cpn inhibitor, aSyn yeast inh)
COc1ccc(Nc2ccccc2NC(=O)c2ccccc2Br)cc1	TDP-43 yeast inh 16µM
Cc1cc(F)ccc1S(=O)(=O)Nc1ccccc1C(=O)Nc1ncn[nH]1	ClpP mod 32µM
CCOc1ccc(CCNC(=O)CN2C(=O)COc3ccc(S(=O)(=O)N(CC)CC)cc32)cc1	none (no result: Mm-Cpn inhibitor, aSyn yeast inh)
Cc1cccc(Oc2sc(C(=O)c3ccccc3)c(N)c2C#N)c1	ClpP mod 14µM
CCC(C)NC(=O)Cn1c(=O)n(CCCCCC(=O)NCc2ccccc2Cl)c(=O)c2sccc21 (stereo not drawn)	none (no result: Mm-Cpn inhibitor, aSyn yeast inh)
Cn1c(=O)n(C)c2cc(S(=O)(=O)Nc3ccccc3C(=O)O)ccc21	ClpP mod inconclusive
Oc1ccccc1/C=N/NC(=S)NC1CC2C=CC1C2 (stereo not drawn)	Abeta rescue 11µM (no result: ClpP mod)
CCOc1ccc(CNS(=O)(=O)c2ccc(-c3coc(C)n3)cc2)cc1OC	none (no result: Mm-Cpn inhibitor)
Cc1ccc2ncc3c(-c4ccccc4)nn(CC(=O)NC4CCCCC4)c3c2c1	none (no result: Mm-Cpn inhibitor, aSyn yeast inh)
COc1ccccc1CNC(=O)c1ccc2c(c1)OCO2	none (no result: ClpP mod)
Cc1[nH]nc2c1C(c1ccccc1)C1=C(CC(C)(C)CC1=O)N2 (stereo not drawn)	ClpP mod 28.2µM
O=C(NCc1cccc(Cl)c1)c1ccc(-c2ccc(F)c(F)c2)c2ccoc12	ClpP mod 16µM (no result: Mm-Cpn inhibitor)
Cc1cc(F)ccc1S(=O)(=O)Nc1ccccc1C(=O)Nc1ccccc1N1CCOCC1	none
Cc1ccc(C)c(N(C)S(=O)(=O)c2ccc3[nH]cc(C(=O)NCCN4CCOCC4)c(=O)c3c2)c1	ClpP mod 17.8µM
Cc1cc(C)n2nc(-c3cnn(C)c3C(F)(F)F)cc2n1	TDP-43 yeast inh 13µM

High-throughput results: PubChem BioAssay, National Center for Advancing Translational Sciences (NCATS)
